“And” between values parts separate entries of the source, which are not always exact repeats. Equal entries are not always repeated. The whole screen tested about 260,000 compounds, of which about 1,500 (0.58%) were called active. Another 5% or so got no clear call; they are omitted.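 How the source made its calls: active means inhibition above a set limit at one or more doses, reproduced on every date tested; inconclusive means results disagree between test dates, or hit never tested in dose response; inactive means the rest.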 The list is a sample of the results. Entries with a potency or affinity are not part of this list.
Each molecule was assayed against Virion infectivity factor (Human immunodeficiency virus type 1 group M subtype B (isolate BH10)) + Virion infectivity factor (Human immunodeficiency virus type 1 group M subtype B (isolate BRU/LAI)) + Virion infectivity factor (Human immunodeficiency virus type 1 group M subtype B (isolate PCV12)) + Virion infectivity factor (Human immunodeficiency virus type 1 group M subtype B (isolate HXB2)) + DNA dC->dU-editing enzyme APOBEC-3G (Homo sapiens) (UniProt P69720+P69721+P69722+P69723+Q9HC16) (assay: HIV-1 Vif–A3G interaction blockers – biochemical, TR-FRET, GST-Vif 1-94, biotin-A3G peptide, dose response retest, primary screen (AID 1117319;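 further: Vif residues 1-94 fused to GST binding biotinylated APOBEC3G peptide 110-148; 0% = full assay without inhibitor and 100% = GST in place of GST-Vif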)). Conditions: TR-FRET GST-Vif / biotin-A3G peptide binding; stronger effect = higher value.

inhibition, inactive:
CO[C@H]1C=CO[C@@]2(C)Oc3c(C)c(O)c4c(O)c(c(C=NN5CCN(C6CCCC6)CC5)c(O)c4c3C2=O)NC(=O)C(C)=CC=C[C@H](C)[C@H](O)[C@@H](C)[C@@H](O)[C@@H](C)[C@H](OC(C)=O)[C@@H]1C -8.62%
COC1C=COC2(C)Oc3c(C)c(O)c4c(O)c(c(CN5CCN(C)CC5)c(O)c4c3C2=O)NC(=O)C(C)=CC=CC(C)C(O)C(C)C(O)C(C)C(OC(C)=O)C1C (stereo not drawn) 13.7%
CCCn1c2ccc(C)cc2c2nnc(SCCN3CCOCC3)nc21 -4.1%
CC(C)N1CCC(=O)NC1=O 3.79%
O=C1CC(CSc2ccc(Cl)cc2)=NN1 -2.88%
Cc1ccc(SCC2=NNC(=O)C2)cc1 74.7%
COc1ccc(CCNC(=O)c2ccc(NS(=O)(=O)c3c(C)noc3C)cc2)cc1OC -8.32%
COc1cccc(C(=O)N[C@@H](CCSC)c2nc3ccccc3[nH]2)c1 5.58%
Cc1ccc(C2C3CSCC=C3C(C#N)=C(N)C2(C#N)C#N)cc1 (stereo not drawn) 8.68%
N#CC1=C(N)C(C#N)(C#N)C(c2cccnc2)C2COCC=C12 (stereo not drawn) 0.31%
CCOC(=O)c1c(C)[nH]c(C(=O)OCC(=O)Nc2cccnc2Cl)c1C -0.74%
Cc1ccc(C(=O)CN2/C(=C(\O)c3ccccc3)C(=O)c3ccccc3S2(=O)=O)c(C)c1 2.58%
O=C(CN1/C(=C(/O)c2ccccc2)C(=O)c2ccccc2S1(=O)=O)c1ccccc1 -0.58%
COc1cccc(-c2nnc3sc(-c4ccco4)nn23)c1 5.27%
c1coc(-c2nn3c(-c4ccco4)nnc3s2)c1 24.5%
CCOc1ccccc1NC(=O)CSc1n[nH]c(=O)n1-c1ccccc1 -11.6%
CCOC(=O)Nc1ccc2c(c1)OCO2 -0.36%
COC(=O)CNc1ccc2c(c1)OCO2 26.3%
Cn1c(CNC(=O)CNC(=O)c2cccc(F)c2)cc(=O)n(C)c1=O 1.22%
O=C1CC(N2CCSCC2)C(=O)N1c1cccc(Cl)c1 (stereo not drawn) 2.84%
COc1ccc(/C=C2/C(=N)N3N=C(CC(=O)N4CCCC4)SC3=NC2=O)cc1 -6.36%
N=C1/C(=C/c2ccco2)C(=O)N=C2SC(CC(=O)N3CCCC3)=NN12 22.9%
COc1ccc(CNC(=O)COC(=O)c2[nH]c(C)c(C(C)=O)c2C)cc1OC 7.14%
CN(c1ccc(OCC(=O)NC2CCC(O)CC2)cc1)S(=O)(=O)c1ccc(Cl)cc1 (stereo not drawn) -2.71%
O=c1cc(-c2ccccc2F)oc2ccccc12 17.5%
O=c1cc(-c2ccccc2Cl)oc2cc(O)cc(O)c12 -0.34%
O=c1[nH]c(=O)n(Cc2ccccc2)c2nc(-c3cccs3)n(CCO)c12 0.78%
Cc1ccc(S(=O)(=O)Cn2nnnc2C(CC(C)C)N2CCN(c3ccccc3)CC2)cc1 (stereo not drawn) -7.24%
Cc1ccc(S(=O)(=O)Cn2nnnc2C(CC(C)C)N2CCN(C(=O)c3ccco3)CC2)cc1 (stereo not drawn) 28%
Cc1ccc2cccc(Oc3ncnc4scc(-c5ccccc5)c34)c2n1 -1.8%
COC(=O)CSc1ncnc2scc(-c3ccccc3)c12 13.7%
COc1cc(C)cc2c1OC(c1ccccc1)CC2=O (stereo not drawn) -0.37%
COc1ccc(C2CC(=O)c3ccccc3O2)cc1 (stereo not drawn) 18.3%
O=c1c2cn[nH]c2[nH]c(=S)n1-c1ccccc1F -1.23%
CCC(C)NCCCOc1c(C)cc(C)cc1Br (stereo not drawn) -1.93%
CCC(CC)C(=O)N(CCc1ccc(OC)cc1)Cc1nc2ccccc2c(=O)[nH]1 -1.67%
COCC(=O)N(CCc1ccc(OC)cc1)Cc1nc2ccccc2c(=O)[nH]1 0.5%
O=C(CNC(=O)c1cccc(Cl)c1)NCC(c1cccs1)N1CCOCC1 (stereo not drawn) -8.67%
Cc1nnc2ccc(-c3cccc(NS(C)(=O)=O)c3)nn12 30.9%
CCCn1c(SC/C(O)=C(\C#N)c2nc3ccccc3[nH]2)n[nH]c1=O 8.52%
Cc1cc(C)n2c(SCC(O)=C(C#N)c3nc4ccccc4[nH]3)nnc2n1 -1.4%
O=C(Nc1ccccn1)C1CCN(S(=O)(=O)c2cccs2)CC1 -2.3%
O=C(Nc1ccc(Cl)cn1)C1CCN(S(=O)(=O)c2cccs2)CC1 2.8%
Cc1ccc(S(=O)(=O)NCC(=O)OC(C(=O)c2ccccc2)c2ccccc2)cc1 (stereo not drawn) 17.9%
CCCCN1C(=O)C(CC(=O)NCc2ccco2)CC(C(=O)N(CC)CC)=C1C (stereo not drawn) -1.7%
Cn1cc(C(=O)N/N=C/c2ccc(Br)c([N+](=O)[O-])c2)c2ccccc21 -0.7%
NC(=O)COC(=O)CNC(=O)c1ccc(Cl)cc1 -2.39%
Cc1ccc(C(=O)Nc2sc3c(c2C#N)CCCCC3)cc1C -3.7%
Cc1cccc(C(=O)Nc2sc3c(c2C#N)CCCCC3)c1 -5.88%
CC(C)(C)c1ccc(OCCC(=O)OCC(=O)Nc2ccc(N3CCOCC3)cc2)cc1 -3.5%
O=P(c1ccccc1)(c1ccccc1)c1cc(S(=O)(=O)O)ccc1O 26.4%
O=Nc1c(O)ccc2cc(S(=O)(=O)O)ccc12 24.3%
O=C(O)c1cc(S(=O)(=O)O)ccc1O 9.92%
Nc1cc(S(=O)(=O)O)cc2ccc(S(=O)(=O)O)cc12 0.1%
COc1ccc(C)cc1-n1c(C)cc(C=O)c1C -0.15%
c1ccc(Cn2ncc3ccccc32)cc1 23.7%
Cc1cc([N+](=O)[O-])nn1CC(=O)N/N=C/c1ccccc1Br -3.16%
Cc1nc2ccc(NC(=O)Cc3ccccc3F)cc2s1 13.4%
Cc1cc(NS(=O)(=O)c2ccc(NC(=O)Cc3cccs3)cc2)no1 -3.09%
Cc1ccnc(NS(=O)(=O)c2ccc(NC(=O)Cc3ccccc3)cc2)n1 4.16%
Cc1cc(NC(=O)CCCC(=O)NCc2cccs2)no1 10.9%
O=C(Cc1cccs1)Nc1ccc(S(=O)(=O)Nc2ncccn2)cc1 26.2%
Cc1nc2ccc(NC(=O)Cc3ccsc3)cc2s1 -2.69%
COC(=O)c1ccc(C(=O)OC)c(NC(=O)CCC(=O)O)c1 17.1%
COC(=O)c1cc(OC)c(OC)cc1NC(=O)Cc1cccs1 10.3%
COc1ccc(OC)c(-c2nc(C(N)=O)c3[nH]c(=O)n(-c4ccc(F)cc4)c3n2)c1 -0.73%
NNC(=O)c1nc(-c2cccc(-n3cccc3)c2)no1 2.13%
CC(=O)Nc1ccc(C(=O)COC(=O)CCc2ccccc2)c(F)c1 -7.82%
FC(F)(F)c1cnc(-n2cc[nH]c2=S)c(Cl)c1 -3.85%
CCCCN=C1NC(=O)C(CC(=O)NCCc2ccc(OC)cc2)S1 (stereo not drawn) 21.5%
CCOc1ncccc1C(=O)NCCN1C(=O)S/C(=C/c2cccs2)C1=O 17.3%
Cc1nc(Nc2ccccc2)c2oc3ccc(Cl)cc3c2n1 -10.6%
Cc1ccc(-c2cc(C(=O)Nc3ccccc3C)c3ccccc3n2)o1 0.87%
Cc1ccc(NC(=O)c2cc(-c3ccc(C)o3)nc3ccccc23)cc1 20.7%
CCc1c(C(=O)OC)nnc2cc(C)nn12 -2.39%
COc1ccc(SCC(=O)Nc2ccc(N3CCN(C)CC3)c(F)c2)cc1 -1.67%
CC(=O)c1c(C)[nH]c(C(=O)OCC(=O)NCC(C)C)c1C -6.38%
CNC(=O)COC(=O)c1[nH]c(C)c(C(C)=O)c1C 1.68%
CCOC(=O)c1c(C)[nH]c(C(=O)OCC(=O)N2CCN(S(=O)(=O)c3ccc(C)cc3C)CC2)c1C -6.76%
Cc1[nH]ccc(=O)c1Oc1ncc(C(F)(F)F)cc1Cl -2.35%
Cc1ccc(-c2nn(Cc3ccccc3)cc2/C=C/C(=O)O)cc1C -3.26%
COc1ccc(OC)c(C(c2nnnn2C2CCCC2)N2CCN(c3ccccc3F)CC2)c1 (stereo not drawn) -6.38% and 2.54%
COc1ccc(C)cc1NC(=O)C(C)N(c1ccc(C)cc1)S(C)(=O)=O (stereo not drawn) -0.78%
CCC(CC)C(=O)N1CC(=O)Nc2ccc(F)cc2C1c1ccccc1 (stereo not drawn) -0.74%
COc1cccc(/C=C2\SC(=S)N(c3cccnc3)C2=O)c1OC -3.12%
COc1ccc(CCN2C(=O)/C(=C\c3ccco3)SC2=S)cc1OC 0.31%
Cc1ccc(N2C(=O)/C(=C/c3ccco3)SC2=S)cc1 -7.25%
N=C1S/C(=C\c2cccc3ccccc23)C(=O)N1c1ccc(F)cc1 -3.83%
COc1cc(/C=C2\SC(=N)N(c3ccc4c(c3)OCO4)C2=O)cc(OC)c1O 2.68%
CC(/C=C1\SC(=S)N(CC(=O)N2CCN(c3ccccc3)CC2)C1=O)=C\c1ccccc1 25.6%
O=C(O)CN1C(=O)/C(=C\C(Br)=C\c2ccccc2)SC1=S 8.8%
O=C1/C(=C\c2ccc(O)cc2)SC(=S)N1c1cccnc1 1.44%
C[C@H](O)[C@@H]1C(=O)N2CCc3ccc(N4CCOCC4)cc3[C@@H]2C[C@@H]1N(C)S(=O)(=O)c1ccccc1 -8.52%

From PubChem BioAssay AID1117319 (Southern Research Institute, 2015)
